Reference: PubChem BioAssay (NCI)
About 83,000 compounds went through this panel and 20% of them were active in at least one assay; those are over-represented in the sample as a whole.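 Plates (96-well) were seeded with cells, treated with compound at one concentration, and incubated for 48 hours before percent growth was determined.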 Unmarked numbers belong to inactive results. Calls of active or inactive are those of the source. The calls were made as follows: active = growth percent below 10; inactive = the rest.

These compounds were tested on NCI-H23 lung (assay: NCI-60 one-dose screen, 48 h (100 = growth as untreated, 0 = no growth, -100 = all killed)). Settings: 10 µM unless noted.

`O=C(N/N=C/c1occc1Br)c1[nH]c2ccc(Br)cc2c1-c1ccccc1` was tested, and the growth was -100% (active).
For `Cn1cc(-c2cc(N)n3nc(-c4c[nH]c5ccccc45)cc3n2)c2cc(Br)ccc21`, the growth was -75.2% (active).

In the case of `Cc1ccc2c(c1)/C(=C/C(=O)c1cc3ccccc3oc1=O)C(=O)N2`, the growth is reported as 71.6%.

These compounds were tested on NCI-H226 lung in the same assay as above. Settings: 10 µM unless noted.

First: COc1cc(CNC(=O)C[C@H](C)CCC=C(C)C)ccc1OCc1cn(-c2ccc(Br)cc2)nn1
Second: COc1cc(CNC(=O)C[C@H](C)CCC=C(C)C)ccc1OCc1cn(-c2ccc(Cl)cc2Cl)nn1
The growth of the first is higher: 70.2% for the first, 66.4% for the second.

Compared with `N#CC1=C(c2cccs2)Nc2c(c(-c3ccccc3)nn2-c2ccccc2)C12C(=O)Nc1ccccc12` (stereo not given), `N#CC1=C(c2cccs2)Nc2c(c(-c3ccccc3)nn2-c2ccccc2)C12C(=O)Nc1ccc(Br)cc12` (stereo not given) is higher in growth: 12.8% for the first, 13% for the second.

Going from `N#Cc1c(-c2ccc(F)cc2)nc(SCc2ccc(F)cc2)nc1N1CCNCC1` to `N#Cc1ccc(C(=O)CSc2nc3c(c(Nc4ccc(S(N)(=O)=O)cc4)n2)CCC3)cc1`, the growth falls from 76.9% to 54.1%.

Compared with `COc1cc(NC(=O)CSc2nnc(-c3ccc(-c4nc5ccc(Cl)cc5[nH]4)cc3)o2)cc(OC)c1OC`, `O=C(N=Nc1c(O)[nH]c2ccc(Cl)cc12)c1ccc2nc(-c3ccc(Cl)cc3)[nH]c2c1` is lower in growth: 57.3% for the first, 51.1% for the second.

Compared with `CN(C)c1nc(NCCNS(=O)(=O)c2ccc(C(=O)/C=C/c3ccc(C(F)(F)F)cc3)cc2)nc(N2CCOCC2)n1`, `Fc1cccc(CNc2nc(SCCN3CCOCC3)nc3c2cnn3CC(Cl)c2ccc(Br)cc2)c1` (stereo not given) is lower in growth: 60.8% for the first, 27.5% for the second.

Going from `CC1=C(C(=O)OCc2ccccc2)C(c2ccc(N(C)C)cc2)n2c(nc3ccccc32)N1` (stereo not given) to `O=C(/C=C1\C(=O)N(Cc2ccccc2)c2ccccc21)c1cc2ccccc2oc1=O`, the growth rises from 70.1% to 74.2%.

Compared with `Cn1cc(-c2cc(N)n3nc(-c4c[nH]c5ccc(F)cc45)cc3n2)c2cc(Br)cnc21`, `Nc1nnc(-c2cncc(Br)c2)c(-c2c[nH]c3ccc(Br)cc23)n1` is higher in growth: 68.6% for the first, 76.5% for the second.

Going from `CCCCC[C@@H]1C/C=C(\C)[C@@H](O)C(C)(C)C(=O)[C@@H](C)/C=C(\C)[C@@H]2C[C@H](O)C[C@](O)(CC(=O)O1)O2` to `CC[C@]12C=CCN3CC[C@@]4(c5ccc(OC)cc5N(C)[C@H]4[C@@](O)(C(=O)OC)[C@@H]1OC(=O)CCCC[P+](c1ccc(F)cc1)(c1ccc(F)cc1)c1ccc(F)cc1)[C@@H]32`, the growth rises from 14% to 38%.

Compared with `COc1ccccc1NC(=O)N/N=C/c1c[nH]c2ccccc12`, `Clc1ccccc1Nc1nnc(-c2c[nH]c3ccccc23)o1` is higher in growth: 19% for the first, 43.9% for the second.

Going from `Nc1nnc(CS(=O)(=O)c2ccccc2)s1` to `O=C(CSc1nc2ccccc2c(=O)[nH]1)NNC(=O)c1ccccc1Cl`, the growth falls from 121% to 111%.

First: Cc1cccc(-c2ccccc2Oc2ccc3nnc(Cl)n3n2)c1
Second: COC(=O)c1cc(C(=O)CBr)n2c1ccc1c3ccccc3ccc12
The growth of the first is higher: 103% for the first, 53.4% for the second.

Compared with `CCCn1c(NC(=O)c2cccc(C(N)=O)c2)nc2cc(CN3CCCCC3)ccc21`, `COc1c2c(c(Br)c3c1C(CCc1ccccc1)N(C)CC3)OCO2` (stereo not given) is lower in growth: 101% for the first, 51.7% for the second.

Work on `O=C1c2cccc3c(N4CCN(c5ccccc5)CC4)ccc(c23)C(=O)N1c1cccc(-c2nn(-c3ccccc3)cc2-c2nc3ccccc3s2)c1` yielded a growth of 82%.

For `COc1ccc2c(c1)c(-c1cc(N)n3nc(-c4c[nH]c5ccccc45)cc3n1)cn2C`, the growth was -33.1% (active).
For `Cc1ccc(Cl)cc1NC(=O)Nc1nc2ccc([N+](=O)[O-])cc2s1`, the growth was -9.03% (active).
For `O=C(Cn1c(/C=C/c2ccc([N+](=O)[O-])cc2)nc2ccccc2c1=O)Nc1ccccc1`, the growth was -0.971% (active).
In the case of `CC(C)C[C@H](NC(=O)CNC(=O)C[C@H]1O[C@@H]2OC3(C)CC[C@H]4[C@H](C)CC[C@@H]([C@H]1C)[C@@]24O3)B(O)O`, the growth is reported as -36.2% (active).
`COc1ccccc1/C=C/c1cccc(NC(=S)NCCCCN(C)C)c1` was tested, and the growth was -71.5% (active).
With `COc1ccc(NC(=O)Nc2nc3ccc([N+](=O)[O-])cc3s2)cc1` the growth was 6.28% (active).
In the case of `Cn1cc(-c2cc3nc(-c4c[nH]c5ccccc45)cc(N)n3n2)c2ccccc21`, the growth is reported as 5.22% (active).
